Source: PubChem BioAssay AID1159580 (chemical genetic matrix, 2015)
In all, about 5,500 compounds went through this assay and about 2,000 (36%) were called active. Roughly 18% stayed inconclusive and do not appear here. Rule as the data show it: active = normalized growth mostly below about 0.91 (no sharp cut-off); inconclusive = no clear call, values can overlap the other calls; inactive = mostly above about 0.92. This is one part of the list.

Test: chemical genetic growth profiling, strain panel (AID 1159580);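 also: tested at 20 µM; growth read once vehicle control cultures reached saturation at 30 °C; 1 = growth at the plate median or of vehicle wells; lower values mean less growth of the strain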
Settings: S. cerevisiae deletion strains, growth OD
[1] = locus YHR030C, strain SLT2, active compounds read low
[2] = locus YHR079C, strain IRE1, active compounds read low
[3] = locus YJL095W, strain BCK1, active compounds read low
[4] = locus YJR066W, strain TOR1, active compounds read low
[5] = locus YLR113W, strain HOG1, active compounds read low
[6] = locus YNL183C, strain NPR1, active compounds read low
[7] = locus YOR231W, strain MKK1, active compounds read low
[8] = locus YPL256C, strain CLN2, active compounds read low
[9] = locus YCL061C, strain MRC1, active compounds read low

Measured: normalized growth

CCN(CC)CCNC(C(=O)OCCC(C)C)c1ccccc1 (centres undefined)
inactive: [1] 0.984 | [2] 0.986 | [3] 0.979 | [4] 0.913 | [5] 1.03 | [6] 0.916 | [7] 0.978 | [8] 0.964

Nc1ccc([As](=O)(O)O)cc1
inactive: locus YAL021C, strain ccr4, active compounds read low 1 | locus YAL026C, strain drs2, active compounds read low 1.02 | locus YAL030W, strain snc1, active compounds read low 1 | locus YBL061C, strain skt5, active compounds read low 1.01 | locus YBR009C, strain hhf1, active compounds read low 1.02 | locus YBR023C, strain chs3, active compounds read low 1.02 | locus YBR171W, strain sec66, active compounds read low 0.997 | locus YBR231C, strain swc5, active compounds read low 1.01 | locus YBR279W, strain paf1, active compounds read low 1 | locus YCL011C, strain gbp2, active compounds read low 1 | locus YCL016C, strain dcc1, active compounds read low 1.01 | [9] 1 | locus YCL069W, strain vba3, active compounds read low 1.01 | locus YCR088W, strain abp1, active compounds read low 1.01 | locus YDL005C, strain med2, active compounds read low 0.996 | locus YDL040C, strain nat1, active compounds read low 1.01 | locus YDR001C, strain nth1, active compounds read low 0.992 | locus YDR069C, strain doa4, active compounds read low 1.01 | locus YDR137W, strain rgp1, active compounds read low 0.994 | locus YDR159W, strain sac3, active compounds read low 1.02 | locus YDR195W, strain ref2 0.993 | locus YDR297W, strain sur2, active compounds read low 0.999 | locus YDR334W, strain swr1, active compounds read low 1.01 | locus YDR335W, strain msn5, active compounds read low 0.995 | locus YDR392W, strain spt3, active compounds read low 1.01 | locus YEL003W, strain gim4, active compounds read low 0.996 | locus YEL037C, strain rad23, active compounds read low 0.997 | locus YEL061C, strain CIN8 (second series), active compounds read low 0.997 | locus YER015W, strain faa2, active compounds read low 0.999 | locus YER016W, strain bim1, active compounds read low 1 | locus YER111C, strain swi4, active compounds read low 1 | locus YER155C, strain BEM2 (second series), active compounds read low 1.03 | locus YFR010W, strain ubp6, active compounds read low 1 | locus YGL167C, strain pmr1, active compounds read low 0.997 | locus YGL173C, strain kem1, active compounds read low 1.01 | locus YGL227W, strain vid30, active compounds read low 0.998 | locus YGL240W, strain doc1, active compounds read low 1.01 | locus YGL253W, strain hxk2, active compounds read low 1 | locus YHR013C, strain ard1, active compounds read low 1.03 | locus YHR027C, strain rpn1, active compounds read low 1 | [1] 1 | [2] 0.984 | locus YHR142W, strain chs7, active compounds read low 1.02 | locus YJL092W, strain hpr5, active compounds read low 1.01 | locus YJL095W, strain BCK1 (second series), active compounds read low 1 | [3] 0.971 | locus YJL115W, strain asf1, active compounds read low 1.01 | locus YJL129C, strain trk1, active compounds read low 1 | locus YJL154C, strain vps35, active compounds read low 1 | locus YJL164C, strain tpk1, active compounds read low 1.01 | locus YJL166W, strain qcr8, active compounds read low 0.998 | locus YJL187C, strain SWE1, active compounds read low 1 | [4] 0.966 | locus YKL160W, strain elf1, active compounds read low 1 | locus YKR026C, strain gcn3, active compounds read low 0.997 | locus YKR091W, strain srl3, active compounds read low 1.01 | locus YLL001W, strain dnm1, active compounds read low 1.01 | locus YLL026W, active compounds read low 1.01 | locus YLL041C, strain sdh2, active compounds read low 1.01 | locus YLR027C, strain aat2, active compounds read low 1 | [5] 0.965 | locus YLR221C, strain rsa3, active compounds read low 1.01 | locus YLR258W, strain gsy2, active compounds read low 1.01 | locus YLR262C, strain YPT6 (second series), active compounds read low 1 | locus YLR320W, strain mms22, active compounds read low 0.999 | locus YLR342W, strain FKS1, active compounds read low 1.01 | locus YLR357W, strain rsc2, active compounds read low 1.01 | locus YLR370C, strain arc18, active compounds read low 1 | locus YLR384C, strain iki3, active compounds read low 1 | locus YML120C, strain ndi1, active compounds read low 0.997 | locus YMR058W, strain fet3, active compounds read low 1 | locus YMR125W, strain sto1, active compounds read low 1 | locus YMR129W, active compounds read low 1 | locus YMR205C, strain PFK2, active compounds read low 1.04 | locus YMR231W, strain pep5, active compounds read low 1 | locus YNL071W, strain lat1, active compounds read low 1 | [6] 0.968 | locus YNL209W, strain ssb2, active compounds read low 0.999 | locus YNL248C, strain rpa49, active compounds read low 0.992 | locus YNL322C, strain KRE1 (second series), active compounds read low 1.01 | locus YNR049C, strain mso1, active compounds read low 1 | locus YOR001W, strain rrp6, active compounds read low 1 | locus YOR070C, strain gyp1, active compounds read low 1.01 | locus YOR080W, strain dia2, active compounds read low 1.01 | locus YOR083W, strain WHI5, active compounds read low 1 | locus YOR106W, strain vam3, active compounds read low 1.03 | [7] 1.01 | locus YOR265W, strain rbl2, active compounds read low 0.996 | locus YOR270C, strain vph1, active compounds read low 1.06 | locus YOR290C, strain snf2, active compounds read low 1 | locus YPL051W, strain arl3, active compounds read low 1.01 | locus YPL078C, strain atp4, active compounds read low 0.996 | locus YPL106C, strain sse1, active compounds read low 0.996 | locus YPL240C, strain hsp82, active compounds read low 1 | [8] 1.02

CC(=O)Nc1cc([N+](=O)[O-])ccc1-n1cc(C)c(C(F)(F)F)n1
inactive: locus YAL013W, strain DEP1, active compounds read low 0.966 | locus YBR229C, strain ROT2, active compounds read low 0.985 | [9] 0.978 | locus YDL101C, strain DUN1, active compounds read low 0.986 | locus YDR150W, strain NUM1, active compounds read low 0.947 | locus YEL061C, strain CIN8, active compounds read low 0.998 | locus YGR078C, strain PAC10, active compounds read low 0.996 | [1] 0.871 | locus YHR087W, strain rtc3, active compounds read low 0.982 | locus YJR043C, strain POL32, active compounds read low 1 | locus YJR075W, strain HOC1, active compounds read low 0.973 | locus YKL190W, strain CNB1, active compounds read low 0.992 | locus YLR039C, strain RIC1, active compounds read low 0.935 | locus YLR058C, strain SHM2 (second series), active compounds read low 0.988 | locus YLR085C, strain ARP6, active compounds read low 0.94 | locus YLR262C, strain YPT6, active compounds read low 0.928 | locus YML094W, strain GIM5, active compounds read low 0.963 | locus YMR219W, strain ESC1, active compounds read low 0.988 | locus YMR263W, strain SAP30, active compounds read low 0.917 | locus YNL153C, strain GIM3, active compounds read low 0.985 | locus YNL298W, strain CLA4 (second series), active compounds read low 0.962 | locus YNL322C, strain KRE1, active compounds read low 0.981 | locus YNR030W, strain Alg12, active compounds read low 0.962 | locus YPL055C, strain LGE1, active compounds read low 0.931 | locus YPL241C, strain CIN2, active compounds read low 1.03 | locus YPR135W, strain CTF4, active compounds read low 0.905
